Records with an inconclusive call do not appear. Activity calls are given as the source filed them. Unless noted, calls come from the whole dose curve; as a rule, active = well fitted curve in the direction sought with a large enough effect in the repeat runs; inconclusive = weak or mixed curves; inactive = no such curve, though single readings can be large; an effect the other way counts as inactive or inconclusive. Positions of bridges follow the written chain, without caps; N, C: chain ends. Non-standard residues stand in square brackets, D forms with d. Residues, ends and D or L forms follow the SMILES beside them. *: point of attachment. Dab(CH2SO3H) = N[C@@H](CCNCS(=O)(=O)O)C(=O)O; X3 = CC[C@@H](C)CCCCC(=O)*; Dab = NCC[C@H](N)C(=O)O
What was measured:
[1] = qHTS assay for small molecule agonists of the p53 signaling pathway (AID 651631; calls by dose curve; note: nearly all actives have a fitted effect of over 15% in size)
Outline: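 HCT-116 cells carrying a stable p53 response element–beta-lactamase reporter were plated, rested 5 h at 37 °C, then exposed to compound in DMSO for 16 h at 37 °C; reporter activity was read as FRET substrate fluorescence after 2 h at room temperature.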

[2] = qHTS assay for small molecules that induce genotoxicity in human embryonic kidney cells expressing luciferase-tagged ATAD5 (AID 651632); note: nearly all actives have a fitted effect of over 15% in size
Outline: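 HEK293T cells carrying a luciferase reporter tagged to ATAD5 were exposed to compound or DMSO vehicle for 16 hr at 37C, 5% CO2. Amplite was added, and after 30 min at room temperature luciferase activity was read as a marker of ATAD5 induction.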

[3] = qHTS assay for small molecule agonists of the p53 signaling pathway - cell viability (AID 651633; calls by dose curve; note: nearly all actives have a fitted effect of over 30% in size)
Outline: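 p53RE-bla cells, seeded at 4,000 per well and rested 5 h at 37 C/5% CO2, received compounds in DMSO for 16 h at 37 C. CellTiter-Glo was then added, and luminescence was read after 30 min at room temperature to gauge cytotoxicity.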

[4] = qHTS assay for small molecules that induce genotoxicity in human embryonic kidney cells expressing luciferase-tagged ATAD5 - cell viability (AID 651634; calls by dose curve; note: nearly all actives have a fitted effect of over 25% in size)
Outline: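 HEK293T cells expressing luciferase-tagged ATAD5 were exposed to compound or DMSO for 15.5 hr at 37C, 5% CO2. Viability was then read as live-cell protease activity by CellTiter-Fluor fluorescence after 30 min at 37C.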

[5] = qHTS assay for small molecule disruptors of the mitochondrial membrane potential - cell viability (AID 720634; calls by dose curve;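 note: human HepG2 liver cancer cells; nearly all actives have a fitted effect of over 20% in size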)
Outline: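 HepG2 cells seeded overnight at 37 C, then exposed to compound or DMSO for 1 hr at 37 C, 5% CO2. m-MPI dye added, then CellTiter-Glo for 30 min at room temperature; viability read as ATP luminescence.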

[6] = qHTS assay for small molecule disruptors of the mitochondrial membrane potential (AID 720635)
Outline: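 HepG2 cells (2,000/well) attached overnight at 37C, then took compound for 1 hr at 37C, 5% CO2. Mito-MPS dye was added for 30 min; fluorescence was read at 490/535 nm (monomers) and 540/590 nm (aggregates).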

[7] = qHTS assay to test for compound auto fluorescence at 590 nm (red) in HepG2 cells (AID 720674)
Outline: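 Compound auto-fluorescence is scored relative to Rose Bengal sodium, measured at 540/590 nm in live HepG2 cultures after 1 hr compound contact (37 C, 5% CO2).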

[8] = qHTS assay to test for compound auto fluorescence at 535 nm (green) in HepG2 cells (AID 720675)
[9] = qHTS assay to test for compound auto fluorescence at 460 nm (blue) in HEK293 cells (AID 720678)
Outline: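 Measured: blue fluorescence (Ex 405/Em 460 nm) of compound-treated HEK293 cells, incubated overnight at 37C with 5% CO2 and scaled to triamterene equivalents.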

[10] = qHTS assay to test for compound auto fluorescence at 590 nm (red) in HEK293 cells (AID 720679)
Outline: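 Using HEK293 cells at 2,000 per well, the screen added 23 nL of each compound after cell attachment and incubated overnight (37C, 5% CO2). The plate reader then captured red-label fluorescence, Ex/Em 540/590nm.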

[11] = qHTS assay to test for compound auto fluorescence at 535 nm (green) in HEK293 cells (AID 720680)
[12] = qHTS assay to test for compound auto fluorescence at 460 nm (blue) in HEK293 cell free culture (AID 720681)
Outline: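 Test compounds were pinned into cell-free culture medium (DMEM with 10% FBS) and fluorescence was read directly at Ex/Em 405/460 nm. Signals were expressed as fluorescence equivalents of triamterene, with DMSO vehicle as control.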

[13] = qHTS assay to test for compound auto fluorescence at 535 nm (green) in HEK293 cell free culture (AID 720682)
Outline: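 Read-out: 485/535 nm fluorescence intensity, calibrated against fluorescein. Medium only (DMEM + 10% FBS, no cells); test compound or DMSO vehicle added by pintool before plate reading.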

[14] = qHTS assay to test for compound auto fluorescence at 590 nm (red) in HEK293 cell free culture (AID 720683)
Outline: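 Tox21 10K library compounds were pinned into cell-free DMEM with 10% FBS and fluorescence was read at excitation 540 nm. Activity is expressed as Rose Bengal sodium equivalency.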

[15] = qHTS assay to test for compound auto fluorescence at 590 nm (red) in HepG2 cell free culture (AID 720684)
Outline: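 Measured in medium alone (MEM containing 10% FBS) following pintool addition of compound; emission at 590 nm with 540 nm excitation, referenced to Rose Bengal sodium.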

[16] = qHTS assay to test for compound auto fluorescence at 460 nm (blue) in HepG2 cell free culture (AID 720685)
Outline: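 Compound (23 nL) or DMSO pinned into cell-free MEM with 10% FBS; blue fluorescence read at 405/460 nm excitation/emission, expressed as auto-fluorescence equivalency to triamterene.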

[17] = qHTS assay to test for compound auto fluorescence at 535 nm (green) in HepG2 cell free culture (AID 720686)
[18] = qHTS assay to test for compound auto fluorescence at 460 nm (blue) in HepG2 cells (AID 720687)
Outline: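 Cells (2,000/well in MEM with 10% FBS) attached overnight at 37 C, then were exposed to compound or DMSO for 1 hr at 37 C, 5% CO2. Fluorescence read at Ex/Em 405/460 nm, expressed as triamterene-equivalent signal.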

[19] = molecular target: Glucocorticoid receptor (Homo sapiens) (UniProt P04150); test: qHTS assay to identify small molecule agonists of the glucocorticoid receptor (GR) signaling pathway (AID 720691; active = well fitted activation curve with a large enough effect in the signal ratio in the repeat runs, not every such curve was filed as active; the % refers to the signal ratio); conditions: GR-bla HeLa, beta-lactamase reporter ratio, 18 h; activation: at 62.4 µM (top of the series)
Sequence of Glucocorticoid receptor (Homo sapiens) (P04150 whole entry, looked up): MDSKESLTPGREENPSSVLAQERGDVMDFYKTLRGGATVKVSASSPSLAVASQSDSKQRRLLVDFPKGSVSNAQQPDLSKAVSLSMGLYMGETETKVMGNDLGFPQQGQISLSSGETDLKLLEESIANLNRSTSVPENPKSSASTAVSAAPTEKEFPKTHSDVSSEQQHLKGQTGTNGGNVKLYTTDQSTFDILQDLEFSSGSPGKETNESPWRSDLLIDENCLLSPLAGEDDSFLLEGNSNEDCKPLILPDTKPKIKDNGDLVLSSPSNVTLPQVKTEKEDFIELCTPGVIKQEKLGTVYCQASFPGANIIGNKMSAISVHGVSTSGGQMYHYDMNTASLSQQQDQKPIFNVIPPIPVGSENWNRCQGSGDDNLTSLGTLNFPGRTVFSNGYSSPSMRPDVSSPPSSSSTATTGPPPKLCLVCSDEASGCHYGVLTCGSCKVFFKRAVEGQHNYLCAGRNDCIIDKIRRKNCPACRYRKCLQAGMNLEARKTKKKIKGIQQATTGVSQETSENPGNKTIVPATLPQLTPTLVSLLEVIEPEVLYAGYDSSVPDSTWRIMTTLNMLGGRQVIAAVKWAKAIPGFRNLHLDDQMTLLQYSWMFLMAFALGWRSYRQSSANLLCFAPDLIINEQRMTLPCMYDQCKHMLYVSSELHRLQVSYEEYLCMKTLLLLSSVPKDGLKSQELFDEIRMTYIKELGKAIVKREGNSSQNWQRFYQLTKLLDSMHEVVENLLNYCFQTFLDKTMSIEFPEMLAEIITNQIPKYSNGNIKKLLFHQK
Outline: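 GR-bla HeLa cells (beta-lactamase reporter under glucocorticoid response element) were plated 4 h at 37 C/5% CO2, given compounds in DMSO, and incubated 18 h at 37 C. LiveBLAzer B/G FRET substrate was added for 2 h at room temperature, then fluorescence intensity read.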

[20] = molecular target: Glucocorticoid receptor (Homo sapiens) (UniProt P04150); test: qHTS assay to identify small molecule antagonists of the glucocorticoid receptor (GR) signaling pathway (AID 720692; active = well fitted inhibition curve with a large enough effect in the signal ratio in the repeat runs, not every such curve was filed as active; the % refers to the signal ratio)
Outline: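 GR-bla HeLa cells (beta-lactamase reporter under glucocorticoid response element) were pre-plated 4 h at 37 C, treated with compounds plus 5 nM dexamethasone (final) for 18 h, then read by LiveBLAzer B/G FRET fluorescence after 2 h.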

Measured: Potency

CC(=O)OCC1=C(C(=O)O)N2C(=O)[C@@H](NC(=O)Cc3ccccc3)[C@H]2SC1
inactive: [1] | [2] | [3] | [4] | [5] | [6] | [7] | [8] | [9] | [10] | [11] | [12] | [13] | [14] | [15] | [16] | [17] | [18] | [19] | [20]

CN(C)CCC(O)(c1ccccc1)c1ccccc1Cl (stereo not given)
inactive: [1] | [2] | [3] | [4] | [5] | [6] | [7] | [8] | [9] | [10] | [11] | [12] | [13] | [14] | [15] | [16] | [17] | [18] | [19] | [20]

NC[C@@H]1CC[C@@H](N)[C@@H](O[C@H]2[C@H](O)[C@@H](O[C@H]3O[C@H](CO)[C@@H](O)[C@H](N)[C@H]3O)[C@H](N)C[C@@H]2N)O1
inactive: [1] | [2] | [3] | [4] | [5] | [6] | [7] | [8] | [9] | [10] | [11] | [12] | [13] | [14] | [15] | [16] | [17] | [18] | [19] | [20]

NC(=O)[C@@H]1CCCN1C(=O)[C@H](Cc1cnc[nH]1)NC(=O)[C@@H]1CCC(=O)N1
inactive: [1] | [2] | [3] | [4] | [5] | [6] | [7] | [8] | [9] | [10] | [11] | [12] | [13] | [14] | [15] | [16] | [17] | [18] | [19] | [20]

COc1cc2c(c(OC)c1OC)-c1c(cc3c(c1OC)OCO3)C[C@@H](C)[C@](C)(O)C2
inactive: [1] | [2] | [3] | [4] | [5] | [6] | [7] | [8] | [9] | [10] | [11] | [12] | [13] | [14] | [15] | [16] | [17] | [18] | [19] | [20]

CC[C@@H](C)CCCCC(=O)N[C@@H](CCNCS(=O)(=O)O)C(=O)N[C@H](C(=O)N[C@@H](CCNCS(=O)(=O)O)C(=O)N[C@H]1CCNC(=O)[C@H]([C@@H](C)O)NC(=O)[C@H](CCNCS(=O)(=O)O)NC(=O)[C@H](CCNCS(=O)(=O)O)NC(=O)[C@H](CC(C)C)NC(=O)[C@@H](CC(C)C)NC(=O)[C@H](CCNCS(=O)(=O)O)NC1=O)[C@@H](C)O (X3-[Dab(CH2SO3H)]T[Dab(CH2SO3H)][Dab][Dab(CH2SO3H)][dL]L[Dab(CH2SO3H)][Dab(CH2SO3H)]T; lactam 4-C)
inactive: [1] | [2] | [3] | [4] | [5] | [6] | [7] | [8] | [9] | [10] | [11] | [12] | [13] | [14] | [15] | [16] | [17] | [18] | [19] | [20]
